# This is a sample that favours compounds with a hit; in the whole collection about 3.4% have one here.
# FBPA Giardia inh: qHTS Assay for Inhibitors of Fructose-1,6-bisphosphate Aldolase from Giardia Lamblia; A8B2U2; purified Giardia FBPA; Potency, µM (doses to about 59.6 µM), inactives show at the top dose activity, negative = inhibition, usual class: inhibitors; actives 0.71% (n = 290,000); further: nearly all actives have a fitted effect of over 55% in size
#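 40 nM FBPA preincubated 10 min at RT with compound (up to 57.5 uM final), then substrate plus GAPDH/TPI/NAD/arsenate coupling and diaphorase/resazurin added. Fluorescence read after 20 min at RT, 525/598 nm.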
# RE007 growth inh: qHTS Assay for Inhibitors of the HIV-1 protein Vpr; S. pombe RE007 Vpr strain, BacTiter-Glo ATP luminescence, 24 h; actives 0.21% (n = 360,000); Potency, µM (doses to about 92.2 µM), for the others: at the top dose activity change, negative = less growth, hits mostly inhibitors; active means well fitted falling curve with a large enough effect; inconclusive means small, poorly fitted or top-dose-only effect; inactive means no such curve, though single readings can be large or run the other way; further: nearly all actives have a fitted effect of over 50% in size
#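 Fission yeast RE007 carrying one integrated HIV-1 vpr copy, seeded at OD 0.01 in PMG+AL medium with 23 nL pinned compound. Grown 24 h at 30 degrees; viability read by BacTiter-Glo luminescence after 5 min.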
# AmpC inh detg: qHTS Inhibitors of AmpC Beta-Lactamase (assay with detergent) | AmpC hydrolysis of nitrocefin, absorbance 480 nm, 0.01% Triton | P00811 | Potency, µM (doses to about 114 µM), inactives show top-dose activity change, negative = inhibition, most hits filed as inhibitors | actives 0.041% (n = 370,000);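 further: 0% = no-compound wells and -100% = no-enzyme wells; nearly all actives have a fitted effect of over 25% in size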
# Target sequence (P00811 whole entry, looked up): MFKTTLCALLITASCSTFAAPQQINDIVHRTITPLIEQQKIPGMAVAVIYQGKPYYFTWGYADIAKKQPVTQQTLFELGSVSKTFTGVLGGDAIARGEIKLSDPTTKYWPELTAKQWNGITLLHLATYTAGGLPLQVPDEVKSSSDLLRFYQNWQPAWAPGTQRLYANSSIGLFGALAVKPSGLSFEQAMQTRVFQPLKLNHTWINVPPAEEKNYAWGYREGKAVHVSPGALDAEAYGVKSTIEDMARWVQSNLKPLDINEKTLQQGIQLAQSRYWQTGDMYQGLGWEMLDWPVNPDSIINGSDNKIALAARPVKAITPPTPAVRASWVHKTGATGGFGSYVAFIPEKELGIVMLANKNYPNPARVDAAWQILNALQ
#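 AmpC (5.3 nM in the dispensed reagent) in 20 mM phosphate pH 7.0 with 0.01% (detergent screen) or 0.0001% Triton X-100 was preincubated with compounds for 15 min at room temperature. Nitrocefin was then added from an 800 uM solution, and hydrolysis was followed at 480 nm.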
# AmpC no deterg: qHTS Inhibitors of AmpC Beta-Lactamase (assay without detergent); actives 0.52% (n = 330,000); Potency, µM (titrated, usually from 57.1 µM), without a hit: top-dose activity change, negative = inhibition, hits mostly inhibitors; AmpC nitrocefin hydrolysis, absorbance 480 nm, 0.0001% Triton;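 further: plate controls were no compound for no effect and no enzyme for full effect; nearly all actives have a fitted effect of over 20% in size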
#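 20 mM phosphate pH 7.0 + 0.01% (detergent screen) or 0.0001% Triton X-100; 5.3 nM AmpC reagent; cpd preinc 15 min RT; nitrocefin (800 uM stock) to start; A480 q20 s × 4 min; Activity was normalised to no-enzyme and no-compound control wells.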
# Sm TGR block: qHTS Assay for the Inhibitors of Schistosoma Mansoni Peroxiredoxins | Schistosoma mansoni thioredoxin glutathione reductase (TGR), Q962Y6 | purified TGR, DTNB reduction, TNB absorbance 405 nm | Potency, µM (highest dose often 114 µM), for inactives: at the highest dose activity change, negative = inhibition, actives largely listed as inhibitors | actives 3% (n = 360,000); further: nearly all actives have a fitted effect of over 60% in size
#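 First, TGR (20 nM dispensed) and NADPH were mixed with compound. Second, a 15 min room-temperature incubation followed. Third, further NADPH and then DTNB were added to start the reaction. Finally, TNB absorbance was monitored kinetically.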
# An asterisk follows results filed as active; ? = inconclusive; . = no result given; [ ] = remark or other dose. Unless noted, the call rests on the fitted dose curve; in most records, active means well fitted curve in the direction sought with a large enough effect; inconclusive means small, poorly fitted or top-dose-only effect, or another doubt; inactive means no such curve, though single readings can be large; an effect the other way counts as inactive or inconclusive. Unless noted, on the % scale 0 is the no-effect control and ±100 the full control effect; potency means the concentration at half of the fitted maximal effect.
SMILES,FBPA Giardia inh,RE007 growth inh,AmpC inh detg,AmpC no deterg,Sm TGR block
COc1cc2c(cc1OC)C(c1ccccc1O)N(C1CC(=O)N(c3ccccc3)C1=O)CC2 (stereo not given),-4%,-28%,-12%,50%,10µM*
Cc1ccc(OCC(=O)OC2=C(C(=O)c3ccccc3)N(C)S(=O)(=O)c3ccccc32)cc1,.,.,31%,.,32µM*
COc1ccc(S(=O)(=O)Nc2ccc3c(c2)sc(=O)n3C)cc1Cl,.,.,-3%,.,0%
CCOc1ccc(N2C(=O)CC(NC3CCCCNC3=O)C2=O)cc1 (stereo not given),6%,?,-3%,-14%,22µM*
O=C(O)c1ccccc1N/N=C/C1=C(N2CCOCC2)C(=C\c2ccccc2)/CC1,-5%,-24%,?,-56%,16µM*
COC(=O)c1ccc(NC(=S)Nc2ccccc2)cc1,-9%,-12%,5%,-13%,32µM*
O=C(Cn1cc(C(=O)c2ccco2)c2ccccc21)Nc1ccccc1F,1%,7%,-2%,28µM*,0%
COc1ccc(-n2c(N)c(C(=O)NCc3ccco3)c3nc4ccccc4nc32)c(OC)c1,-26%,-7%,?,167%,25µM*
Cc1cc(C)n(C2CCCCC2OC(=O)c2ccccc2F)n1 (stereo not given),1%,-9%,-5%,23%,-18%
CCn1cc(C(=O)NCc2ccccn2)c(=O)c2cc(S(=O)(=O)N3CCCCC3)ccc21,18%,.,-3%,171%,7%
CCN(c1cccc(C)c1)S(=O)(=O)c1nnc(NC(=O)c2cccs2)s1,.,.,1%,.,10%
NS(=O)(=O)c1ccc(NC(=S)NCc2ccc(F)cc2)cc1,-1%,16%,1%,-35%,-28%
Cc1ccc(-n2c(Cc3cccn3C)nnc2SCC(=O)N2CCN(c3ccccc3)CC2)cc1,1%,-3%,?,151%,40µM*
COC(=O)CCC(=O)Nc1cc(OC)c(OC)cc1Cc1nccc2cc(OC)c(OC)cc12,3%,-2%,-9%,2%,9%
CCOc1ccc(N2C(=O)CC(NCC#N)C2=O)cc1 (stereo not given),-3%,?,-10%,-20%,2.8µM*
COc1ccc(OC)c(C(=O)CN2CCN(S(=O)(=O)c3ccc(Br)cc3)CC2)c1,0%,-6%,-1%,4%,-35%
O=C1C=CC(=O)N1Cc1ccncc1,.,18%,.,.,.
CC(C)c1ccccc1NC(=O)c1cnccn1,-1%,5%,?,-30%,-2%
S=C(Nc1ccc(Cl)cc1)c1nc2ccccc2[nH]1,?,6.3µM*,-14%,-55%,-1%
N#CCC(=O)Nc1ccc(C(=O)OCc2ccccc2Oc2ccccc2)cc1,-1%,18%,-19%,-33%,-2%
COc1ccc(C(=O)/C=C/C(=O)N(CC(=O)NCCC(C)C)Cc2cccs2)c(O)c1,2%,1%,1%,56%,2.8µM*
Cc1ccc(OCCC(=O)OCC(=O)NC(=O)NC2CCCC2)cc1,.,-27%,-15%,35µM*,-3%
O=C1CN(c2nc3ccccc3n3cnnc23)CC(=O)N1CCc1ccccc1,-1%,17%,?,-32%,32µM*
O=C(O)CCCN1C(=O)/C(=C/c2ccc(-c3nc4ccccc4s3)o2)SC1=S,-22%,-5%,-6%,-24%,?
S=c1nc(-c2csc3c2CCCC3)[nH][nH]1,5%,-4%,1%,-50%,35µM*
SMILES,FBPA Giardia inh,RE007 growth inh,AmpC inh detg,AmpC no deterg,Sm TGR block
S=C(NCc1ccccc1)NCc1ccco1,1%,-3%,?,-23%,?
COC(=O)c1cc(S(=O)(=O)N2CCCCC2C)c[nH]1 (stereo not given),-3%,-8%,-2%,-10%,-6%
C=CCOC(=O)C1=C(C)NC(SCC(=O)NC(=O)OCC)=C(C#N)C1c1cccnc1 (stereo not given),9%,3%,-4%,-4%,40µM*
CCN1CCN(Cc2cc(OC)c(OC)cc2[N+](=O)[O-])CC1,?,5%,-4%,-3%,32µM*
N#Cc1cc(NCC2CCCO2)c([N+](=O)[O-])cc1C#N (stereo not given),2%,-12%,-10%,-6%,3%
O=C(Cn1ncc2c1-c1ccccc1OC2)N1CCN(c2ccccn2)CC1,1%,-1%,-3%,-9%,-14%
COc1ccc(-c2nnc3c4ccccc4c(C)nn23)cc1S(=O)(=O)N1CCN(CCO)CC1,-1%,16%,?,188%,-12%
CCN1C(=NCCc2c[nH]c3ccccc23)N[C@@H](c2ccccc2)[C@H](C(=O)OC)[C@H]1C,-13%,-16%,?,-43%,45µM*
O=C1NC(=O)N(CCc2ccc(F)cc2)C(=O)/C1=C/c1cccs1,3%,31%,?,-36%,?
O=c1c(Cl)c(N2CCNCC2)cnn1C12CC3CC(CC(C3)C1)C2,7%,-3%,-6%,-14%,-15%
COc1ccccc1CNC(=O)CN1C(=O)NC(C)(c2ccc(C)cc2)C1=O (stereo not given),-6%,-9%,3%,19%,-13%
COc1cc(NC(=S)NCc2ccco2)cc(OC)c1OC,-18%,13%,-14%,1%,-35%
COc1nn(-c2ccccc2)c(=O)c(Cl)c1Cl,6%,?,?,-6%,22µM*
COc1ccccc1NS(=O)(=O)c1ccc(C)c(NC(=O)NCCCl)c1,-19%,-10%,-5%,2%,11%
Cc1c(Cl)cccc1NC(=O)CNC(=O)CCS(=O)(=O)c1ccc(F)cc1,.,10%,5%,-10%,45µM*
CC1(C)CC(=O)C(C(c2ccco2)C2C(=O)CC(C)(C)CC2=O)C(=O)C1,-9%,22%,-14%,-14%,?
NCCc1cc(O)c(O)cc1O,5.6µM*,6%[18.4 µM],.,.,.
CCc1nc(N2CCN(C(=O)c3ccco3)CC2)c2c3c(sc2n1)CCCC3,4%,22%,0%,50%,56µM*
CN(C)S(=O)(=O)c1ccc(S(=O)(=O)N(CC(=O)Nc2ccccc2)Cc2ccco2)cc1,8%,-19%,?,-15%,4%
O=C(Nc1cccc(-c2nc3ccccc3o2)c1)c1ccc(-c2ccc(Br)cc2)o1,.,.,6%,.,40µM*
CCOC(=O)CCN1C(=O)[C@H]2[C@@H]3[C@H](O)C=CC(=O)[C@H]3CC[C@H]2C1=O,-2%[12.9 µM],.,.,.,.
Cc1cc(=O)[nH]c(N/N=C2/CCCC/C2=C\c2ccccc2)n1,?,-12%,0%,-16%,22µM*
Cc1cc(C(=O)C(C)OC(=O)C2=NNC(=O)CC2)c(C)n1-c1ccc(OC(F)F)cc1 (stereo not given),-13%,5%,?,62%,5%
